Drawing on PubChem BioAssay, this text covers activation and outcome for 15 compounds.

For part of these data: Measured potencies and affinities stand elsewhere. Active and inactive are the calls of the source.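 The calls were made as follows, unless noted: active = calcium signal rise above buffer-control mean plus 5 SD in both duplicates, and also a hit in the primary screen; inactive = the rest.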

Assay [1] has as its system TRPC4 beta (transient receptor potential cation channel C4), mouse. Description: TRPC4 cation channel opening, retest – cell-based, Fluo4 calcium, HEK293 TRPC4beta/mu-opioid, duplicates, 10 µM, confirmation (AID 2426;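 active = fluorescence ratio normalized to control raised more than 50% in primary screen plus both repeat runs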;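 as to activation: percent rise of integrated ratio over buffer wells lacking compound which define 0%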). Conditions: Fluo4 calcium fluorescence, at 10 µM; active compounds read high.
Assay [2] relates to transient receptor potential cation channel C4 beta (TRPC4), mouse. Description: TRPC4 cation channel opening, second retest – cell-based, second round, Fluo4, HEK293 TRPC4beta/mu-opioid, 1 µM, confirmation (AID 2461;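 active = primary screen active and over 50% activation in each of two duplicate runs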;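 as to activation: 0% = wells without test compound as baseline of integrated fluorescence ratio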). Conditions: Fluo4 calcium fluorescence, at 1 µM; active compounds read high.
Assay [3] has as its system TRPC4 (transient receptor potential cation channel C4 beta), mouse. Description: potentiation of DAMGO EC20 TRPC4 response – cell-based, second round, Fluo-4, HEK293 TRPC4beta/mu-opioid, 1 µM, confirmation (AID 2554;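 active = primary screen hit whose fluorescence ratio, in both repeats, exceeds the weak agonist control mean by 3 SD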). Conditions: DAMGO EC20, Fluo-4 calcium flux, at 1 µM; active compounds read high.
The subject of assay [4] is TRPC4 beta (transient receptor potential cation channel C4), mouse. Description: potentiation of DAMGO EC20 TRPC4 response – cell-based, Fluo-4, HEK293 TRPC4beta/mu-opioid, confirmation (AID 2555;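 active = primary screen hit whose calcium fluorescence ratio, in both repeats, exceeds the weak agonist control mean by 3 SD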). Conditions: DAMGO EC20, Fluo-4 calcium flux, at 10 µM; active compounds read high.
In assay [5] the target is Short transient receptor potential channel 4 (Mus musculus) (UniProt Q9QUQ5). Description: blockers of DAMGO-evoked TRPC4 calcium flux – cell-based, Fluo4, HEK293 TRPC4beta/mu-opioid, confirmation (AID 2636;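 active = calcium signal cut by more than 3 SD below the full-agonist control yet still positive, in both repeats and the earlier primary screen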). Conditions: at 10 µM; active compounds read high.
Chain of Short transient receptor potential channel 4 (Mus musculus) (Q9QUQ5 whole entry, looked up): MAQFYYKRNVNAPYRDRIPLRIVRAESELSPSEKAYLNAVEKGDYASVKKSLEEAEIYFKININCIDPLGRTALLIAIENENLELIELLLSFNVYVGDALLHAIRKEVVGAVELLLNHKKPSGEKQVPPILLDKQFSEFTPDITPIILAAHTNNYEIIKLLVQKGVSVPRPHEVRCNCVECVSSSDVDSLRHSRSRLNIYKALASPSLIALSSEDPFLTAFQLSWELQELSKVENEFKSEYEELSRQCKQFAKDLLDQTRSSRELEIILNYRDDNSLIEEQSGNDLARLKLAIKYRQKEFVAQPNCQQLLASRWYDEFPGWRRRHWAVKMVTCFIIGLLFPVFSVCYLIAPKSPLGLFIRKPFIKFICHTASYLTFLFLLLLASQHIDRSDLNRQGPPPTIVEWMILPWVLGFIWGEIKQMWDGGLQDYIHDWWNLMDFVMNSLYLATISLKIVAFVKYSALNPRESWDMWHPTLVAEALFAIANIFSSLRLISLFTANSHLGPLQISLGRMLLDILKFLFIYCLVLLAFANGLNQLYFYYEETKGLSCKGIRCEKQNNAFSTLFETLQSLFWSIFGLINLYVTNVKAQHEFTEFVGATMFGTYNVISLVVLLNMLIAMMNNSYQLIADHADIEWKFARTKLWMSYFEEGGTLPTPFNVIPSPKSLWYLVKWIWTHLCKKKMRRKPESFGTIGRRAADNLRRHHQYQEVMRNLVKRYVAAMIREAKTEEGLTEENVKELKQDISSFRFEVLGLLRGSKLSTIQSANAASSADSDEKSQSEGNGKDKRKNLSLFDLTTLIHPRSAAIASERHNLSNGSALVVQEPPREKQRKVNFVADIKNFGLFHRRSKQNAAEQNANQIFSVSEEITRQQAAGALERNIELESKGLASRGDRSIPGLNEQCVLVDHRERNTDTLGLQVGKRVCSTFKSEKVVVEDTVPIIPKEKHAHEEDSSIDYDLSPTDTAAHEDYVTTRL
The target is the same in assay [6]. Description: blockers of DAMGO-evoked TRPC4 calcium flux – cell-based, second round, Fluo4, HEK293 TRPC4beta/mu-opioid, 1 µM, confirmation (AID 2637;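 active = calcium signal ratio cut to more than 3 SD under the fully stimulated control mean yet still positive, in both repeats and the primary screen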). Conditions: at 1 µM; active compounds read high.
For assay [7] the target is unchanged. The assay is described as follows: potentiation of DAMGO-evoked TRPC4 calcium signal – cell-based, HEK293 TRPC4/mu-opioid, Fluo-4 calcium, EC20 DAMGO, dose response (AID 434941;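 active = earlier screen potentiator hit that boosts the TRPC4 ion channel at some dose, with a dose response; inactive = no potentiation, no dose response, or not a prior hit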;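 also: calcium entry triggered by an EC20 dose of DAMGO at the co-expressed mu-opioid receptor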).
Assay [8] has the same target. Description: block of DAMGO-driven TRPC4 calcium entry – cell-based, HEK293 TRPC4/mu-opioid, Fluo-4 calcium, dose response (AID 434942;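 active = primary screen inhibitor hit that blocks the TRPC4 channel at some tested dose, yielding a dose curve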).
For assay [9], the target named is Short transient receptor potential channel 6 (Mus musculus) (UniProt Q61143). The assay is described as follows: TRPC6 blockade by TRPC4 inhibitor hits – cell-based, HEK293, membrane potential dye, duplicate, selectivity assay for TRPC4 inhibitor project, confirmation (AID 434948;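 active = active in primary screen and both duplicates, each dropping signal beyond three positive-control SD with fluorescence still positive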). Conditions: HEK293 TRPC6, membrane potential dye fluorescence, at 10 µM, stimulated with maximal-effect acetylcholine; active compounds read high.
Chain of Short transient receptor potential channel 6 (Mus musculus) (Q61143 whole entry, looked up): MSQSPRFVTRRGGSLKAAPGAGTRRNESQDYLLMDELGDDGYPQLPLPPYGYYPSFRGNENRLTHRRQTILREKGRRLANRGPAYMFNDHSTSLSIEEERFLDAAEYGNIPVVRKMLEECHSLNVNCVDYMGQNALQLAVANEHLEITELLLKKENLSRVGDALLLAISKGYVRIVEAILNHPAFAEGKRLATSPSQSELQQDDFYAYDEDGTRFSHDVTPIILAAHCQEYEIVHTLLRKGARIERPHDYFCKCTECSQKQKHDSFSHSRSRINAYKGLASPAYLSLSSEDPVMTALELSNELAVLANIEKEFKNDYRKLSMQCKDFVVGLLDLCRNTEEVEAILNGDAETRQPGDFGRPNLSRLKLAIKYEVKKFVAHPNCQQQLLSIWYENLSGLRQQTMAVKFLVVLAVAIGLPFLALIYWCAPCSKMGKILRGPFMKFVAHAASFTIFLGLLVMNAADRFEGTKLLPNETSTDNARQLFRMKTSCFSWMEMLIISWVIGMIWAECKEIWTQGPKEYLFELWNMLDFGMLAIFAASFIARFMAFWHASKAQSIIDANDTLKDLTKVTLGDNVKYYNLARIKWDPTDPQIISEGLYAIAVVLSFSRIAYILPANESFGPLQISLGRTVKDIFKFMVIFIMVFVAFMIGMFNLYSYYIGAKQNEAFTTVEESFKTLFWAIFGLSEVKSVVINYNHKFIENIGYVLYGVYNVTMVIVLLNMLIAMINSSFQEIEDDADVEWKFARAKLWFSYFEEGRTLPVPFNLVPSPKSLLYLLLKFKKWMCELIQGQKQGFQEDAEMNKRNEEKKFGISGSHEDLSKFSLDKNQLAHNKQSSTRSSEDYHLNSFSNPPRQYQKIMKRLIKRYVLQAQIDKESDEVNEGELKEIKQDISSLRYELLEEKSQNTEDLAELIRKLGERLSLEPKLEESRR

For assay [10] the target is unchanged. The assay is described as follows: TRPC6 opening by TRPC4 activator hits – cell-based, HEK293, membrane potential dye, duplicate, selectivity assay for TRPC4 activator project, confirmation (AID 434950;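 active = membrane potential signal rise above negative control mean plus 3 SD in both duplicates, also active in the earlier TRPC4 screen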;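 as to activation: 0% = buffer only wells and 100% = acetylcholine maximal-effect wells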). Conditions: HEK293 TRPC6, membrane potential fluorescence, at 10 µM; activation: active compounds read high; outcome: activation.
The target is the same in assay [11]. The assay is described as follows: positive modulators of mouse TRPC6 channel – HEK293 cells, membrane potential dye, duplicate, selectivity assay for TRPC4 potentiator project, confirmation (AID 434952;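 active = compound raising the membrane signal above positive-control mean plus 3 SD in both repeats, and a primary screen hit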). Conditions: HEK293 TRPC6, membrane potential dye fluorescence, at 10 µM, maximal acetylcholine added after compound; active compounds read high.
The target in assay [12] is Short transient receptor potential channel 4 (Mus musculus) (UniProt Q9QUQ5). Description: calcium flux activators in TRPC4/5HT1a cells, counter-screen for TRPC4 activator project, cell-based, second counter screen, HEK293 TRPC4/5HT1a, Fluo-4 (AID 434977).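 As to activation: plate controls were assay buffer for no effect and maximal serotonin response for full effect.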 Conditions: Fluo-4 calcium flux, at 10 µM; active compounds read high.
A short description of assay [13]: serotonin-gated TRPC4 signal block – cell-based, second counter screen, HEK293 TRPC4/5HT1a, Fluo-4, counter-screen for TRPC4 inhibitor project, confirmation (AID 434978;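 active = primary screen active whose calcium signal fell more than 3 SD beyond the full-serotonin control mean in both duplicate plates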;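 also: serotonin given first at submaximal then at maximal dose after compound preincubation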). Conditions: Fluo-4 calcium flux, at 10 µM, serotonin added to trigger calcium flux; active compounds read high.
Assay [14] relates to TRPC4 (mouse), co-expressed with 5HT1a in HEK293. Description: enhancement of serotonin-evoked TRPC4 response – cell-based, second counter screen, HEK293 TRPC4/5HT1a, Fluo-4, counter-screen for TRPC4 potentiator project, confirmation (AID 434979;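 active = signal rise over 3 SD above mean of control wells given weak agonist, in both repeats and first screen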). Conditions: Fluo-4 calcium flux, at 10 µM, serotonin added at its EC20 dose; active compounds read high.
The nature of assay [15]: nonspecific calcium rise without TRPC4 – cell-based, HEK293 mu-opioid receptor line, counter-screen for TRPC4 activator project, confirmation (AID 449723;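 active = hit in primary screen, with calcium signal over 5 SD above buffer well mean in both duplicates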;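 also: counter screen cells carry the mu-opioid receptor alone and lack TRPC4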). Conditions: HEK293 mu-opioid cells, Fluo-4 calcium fluorescence, at 10 µM; active compounds read high.
Assay [16] in a line: nonspecific potentiation of DAMGO calcium response – cell-based, HEK293 mu-opioid receptor line, counter-screen for TRPC4 allosteric potentiator project, confirmation (AID 449724;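 active = calcium signal rise more than 3 SD above the low-dose agonist control mean, in both duplicate plates and the primary screen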;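 also: HEK293 cells carrying mu-opioid receptor only with no TRPC4 channel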). Conditions: HEK293 mu-opioid receptor cells, Fluo-4 calcium flux, at 10 µM, compound added before EC20 DAMGO stimulus; active compounds read high.

Regarding `CN(C)c1ccc(/C=C/C(=O)c2c(O)c3ccccc3oc2=O)cc1`, the activation in assay [1] is 221% (active); in assay [10], 934% (active); in [12] it was 113% (active); in [15] it was 121% (active). Moreover, the outcome in [2], in assay [3], in assay [4], in assay [5], in [6] and in assay [7] was inactive. Moreover, the outcome in [8], in assay [9], in assay [11], in assay [13], in assay [14] and in assay [16] was inactive.
Turning to `COc1c2c(cc3c1C(CC(O)Cc1ccccc1)N(C)CC3)OCO2` (stereo not given), the activation in [1] is 110% (active); in [10], 43% (active). Moreover, the outcome in assay [2], in assay [3], in assay [4], in assay [5], in assay [6] and in assay [7] was inactive. For the same compound, the result in assay [8], in assay [9], in [11], in [12], in assay [13] and in assay [14] was inactive. Also, the outcome in assay [15] and in [16] was inactive.
With `CCCCN(CC)CCCNC(=O)c1csc2c1CCCCC2`, the values for the activation in assay [1], in [10] and in assay [12] were 211% (active), 66.5% (active) and 78.6% (active), respectively. Besides, the outcome in assay [2], in [3], in assay [4], in assay [5], in assay [6] and in [7] was inactive. The result in assay [8], in assay [9], in assay [11], in [13], in [14] and in assay [15] was inactive. Further, the result in assay [16] was inactive.
With `CC1CCN(CCCNS(=O)(=O)c2cc(Br)cc3c2N(C(=O)C2CC2)CC3)CC1`, the activation was 91% (active) in [1], 63% (active) in assay [2] and 26.3% (active) in assay [12]. Also, the outcome in assay [3], in [4], in assay [5], in assay [6], in assay [7] and in assay [8] was inactive. In addition, the result in assay [9], in assay [10], in [11], in [13], in assay [14] and in assay [15] was inactive. In [16], the result was inactive.
As for `O=C(Nc1ccc(Cl)cc1)N1CCC(c2nc(-c3cccs3)no2)CC1`, the values for the activation in assay [1] and in [12] were 158% (active) and 46.6% (active), respectively. The result in assay [2], in [3], in assay [4], in [5], in assay [6] and in assay [7] was inactive. Besides, the outcome in [8], in assay [9], in [10], in [11], in [13] and in [14] was inactive. For the same compound, the result in [15] and in assay [16] was inactive.
As for `O=C(NCCc1ccccn1)c1ccc(COc2ccccc2)o1`, the outcome in assay [1], in assay [2], in assay [3], in assay [4], in [5] and in assay [6] was inactive. The result in [7], in assay [8], in assay [9], in assay [11], in assay [13] and in [14] was inactive. For the same compound, the outcome in [15] and in assay [16] was inactive. Also, the activation in [10] was 35% (active); in [12], 58.4% (active).
With `O=C(Nc1ccncc1)c1ccc(Cl)c(S(=O)(=O)N2CCc3ccccc32)c1`, the activation is 108% (active) in assay [1] and 17.7% (active) in assay [12]. Besides, the result in assay [2], in assay [3], in assay [4], in [5], in [6] and in assay [7] was inactive. The result in assay [8], in assay [9], in [10], in assay [11], in [13] and in assay [14] was inactive. Also, the result in assay [15] and in [16] was inactive.
`COc1ccc(Cl)cc1C(=O)Nc1ccccc1N1CCN(C)CC1`: the values for the activation in assay [1] and in assay [12] were 120% (active) and 16% (active), respectively. The outcome in [2], in assay [3], in assay [4], in [5], in [6] and in assay [7] was inactive. Moreover, the result in [8], in assay [9], in assay [10], in assay [11], in assay [13] and in [14] was inactive. The result in assay [15] and in assay [16] was inactive.
On to `COc1ccc(CC(=O)NCC(c2ccc(OC)cc2)N(C)C)cc1` (stereo not given), for which the activation is 200% (active) in assay [1], 95% (active) in assay [2] and 46.5% (active) in [10]. Also, the result in [3], in [4], in [5], in [6], in assay [7] and in assay [8] was inactive. Moreover, the compound was classed as inactive in [9], in assay [11], in assay [12], in assay [13], in [14] and in assay [15]. The outcome in assay [16] was inactive.
For `Cc1ccn(CC(=O)NC2CCCN(Cc3ccc(CC(C)C)cc3)C2)n1` (stereo not given), the activation in assay [1] was 170% (active); in [10] it was 61% (active); in [12], 50.5% (active). In addition, the result in assay [2], in assay [3], in assay [4], in assay [5], in assay [6] and in assay [7] was inactive. Besides, the outcome in assay [8], in assay [9], in assay [11], in [13], in [14] and in [15] was inactive. Moreover, the result in [16] was inactive.
Regarding `Cc1ccccc1NC(=S)NCC(c1cccnc1)N(C)C` (stereo not given), the activation in assay [1] was 112% (active); in [2] it was 111% (active); in assay [10] it was 32% (active). Also, the result in [3], in assay [4], in assay [5], in assay [6], in assay [7] and in assay [8] was inactive. For the same compound, the compound was classed as inactive in assay [9], in [11], in assay [12], in assay [13], in [14] and in [15]. Further, the result in assay [16] was inactive.
For `CN(C)CCCN(C(=O)c1ccc(S(=O)(=O)N2CCc3ccccc3C2)cc1)c1nc2c(F)cc(F)cc2s1`, in assay [1], the activation is 73% (active). In addition, the result in assay [2], in assay [3], in assay [4], in [5], in assay [6] and in assay [7] was inactive. The result in assay [8], in [9], in [10], in assay [11], in assay [12] and in assay [13] was inactive. The outcome in [14], in [15] and in assay [16] was inactive.
Take `N=c1n(Cc2ccccc2)c2ccccc2n1CC(O)COc1ccccc1` (stereo not given): the outcome in assay [1], in assay [2], in [3], in [4], in [5] and in assay [6] was inactive. For the same compound, the outcome in assay [7], in assay [8], in [9], in assay [11], in assay [12] and in assay [13] was inactive. In addition, the result in [14], in assay [15] and in assay [16] was inactive. Also, the activation in assay [10] was 54% (active).
In the case of `COc1cc2ccccc2cc1C(=O)NCC(c1cccs1)N(C)C` (stereo not given), the activation in assay [1] is 164% (active); in assay [10], 59.5% (active). Further, the result in assay [2], in assay [3], in assay [4], in assay [5], in assay [6] and in [7] was inactive. Further, the outcome in assay [8], in assay [9], in assay [11], in assay [12], in [13] and in assay [14] was inactive. The result in [15] and in assay [16] was inactive.
On to `Cc1ccc(-c2nn(-c3cccc(F)c3)cc2CNCc2cccnc2)o1`, for which, in [1], the activation is 100% (active). Further, the result in assay [2], in assay [3], in assay [4], in assay [5], in assay [6] and in assay [7] was inactive. Moreover, the result in assay [8], in [9], in [10], in [11], in assay [12] and in assay [13] was inactive. Also, the result in assay [14], in [15] and in [16] was inactive.
